Source: PubChem
An excerpt weighted towards active compounds, which were near 7.9% of everything screened.
Marburg entry inh = qHTS for inhibitors of binding or entry into cells for Marburg Virus; Potency, µM (top dose mostly 37.8 µM), actives largely listed as inhibitors; AID 540276, 2011; Marburg virus pseudotyped entry inhibition, cell reporter; hit rate 1.8% among 300,000; calls by dose curve; tested in HEK293 cells
FMDV inh = High Throughput Screening for Foot and Mouth Disease Virus Antivirals; FMDV antiviral cell-based qHTS; Potency, µM (top dose mostly 57.9 µM), usual class: inhibitors; hit rate 1.2% among 410,000; calls by dose curve; tested in HEK293T cells; further: read-out not given here; nearly all actives have a fitted effect of over 45% in size
LASV entry inh = qHTS for Inhibitors of binding or entry into cells for Lassa Virus; Lassa virus pseudotype entry inhibition, cell reporter; Potency, µM (series often up to 37.9 µM), actives largely listed as inhibitors; hit rate 1.2% among 300,000; AID 540256, 2011; calls by dose curve; tested in HEK293 cells; further: nearly all actives have a fitted effect of over 50% in size
HCMV inh = qHTS Assay for inhibitors of the human cytomegalovirus (HCMV). HFF cells, HCMV-luciferase reporter, 72 h; stronger effect = lower value. hit rate 4.5% among 410,000. activity change, negative = inhibition, % at 57.5 µM. AID 1259415, 2018; in the data active means activity change below about -60%; inconclusive means no clear call, values can overlap the other calls; inactive means above about -39%
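Screen run at 2 compound doses on HFFs infected with reporter HCMV, MOI 1 PFU/cell. Luciferase activity from cell lysates at 72 h post infection gave inhibition relative to buffer-only and Salinomycin wells.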
HCV inh = qHTS Assay for Inhibitors of Hepatitis C Virus (HCV) | Huh7.5.1 HCVcc-Cre infection, luciferase reporter, 44 h | Potency, µM (titrated, usually from 41.8 µM), actives largely listed as inhibitors | hit rate 3.4% among 340,000; active means well fitted inhibition curve with a large enough effect; inconclusive means small, poorly fitted or top-dose-only effect, or another doubt; inactive means no such curve, though single readings can be large or run the other way
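Cells seeded at 1,000/well and cultured 4 h, then compounds added followed by HCVcc-Cre virus (~0.5 moi). After 44 h further culture, luciferase substrate was added, plates held 15 min at room temperature, and luminescence read for 15 sec.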
Large screens that a line does not name were inactive; ! = not confirmed by another sample.

C[C@H]1CC[C@H]2C(=O)N(Cc3ccccc3)C[C@@H](O)CN2[C@H]1c1cccc(Br)c1	LASV entry inh inconclusive (no result: FMDV inh, HCMV inh, HCV inh)
COC(=O)C1=C(C)N(CC2CC2)C(=O)NC1c1ccccc1 (stereo unspecified)	none (no result: FMDV inh, LASV entry inh, HCMV inh, HCV inh)
COc1ccc2c(c1)C(c1cccs1)=NNC(c1ccncc1)=N2	HCV inh 11.2µM (no result: Marburg entry inh, LASV entry inh)
COc1cccc([C@H]2/C(=C(\O)c3ccc(C)cc3)C(=O)C(=O)N2Cc2ccco2)c1	none (no result: FMDV inh, LASV entry inh, HCMV inh, HCV inh)
Cc1cc(C)cc(OCC(=O)OC/C(O)=C(\C#N)c2nc3ccccc3[nH]2)c1	Marburg entry inh inconclusive, HCMV inh -80.7
Cc1cc2c(Nc3ccc(O)cc3)ncnc2s1	HCMV inh -68.9, HCV inh inconclusive
COC(=O)C1CCCCN1Cc1ccc2c(c1)CN(Cc1cn[nH]c1-c1ccc(F)cc1)CCO2 (stereo unspecified)	none (no result: Marburg entry inh, LASV entry inh, HCMV inh, HCV inh)
COc1ccc(N2CCN(C(c3ccc(F)cc3)c3sc4nc(-c5ccco5)nn4c3O)CC2)cc1 (stereo unspecified)	none (no result: Marburg entry inh, HCV inh)
OC(COC(c1ccc(Cl)cc1)c1ccc(Cl)cc1)CN1CCN(c2ccccn2)CC1 (stereo unspecified)	Marburg entry inh inconclusive, FMDV inh inconclusive, LASV entry inh inconclusive, HCV inh 8.91µM
O=C(CCCc1nc2ccccc2s1)N1CCN(S(=O)(=O)c2cccs2)CC1	Marburg entry inh 10µM, FMDV inh inconclusive, LASV entry inh inconclusive, HCV inh inconclusive
CCC1CC2C(=O)C(c3nc(C)cs3)=COC2CC1O (stereo unspecified)	none (no result: FMDV inh, LASV entry inh, HCMV inh, HCV inh)
COc1ccc(-c2cc3nc(C)c(CCC(=O)Nc4cccc(C(F)(F)F)c4)c(C)n3n2)c(OC)c1	HCMV inh inconclusive (no result: HCV inh)
CN(c1ccc2c(-c3ccccn3)noc2n1)c1ccc(F)cc1F	none (no result: Marburg entry inh, FMDV inh, LASV entry inh, HCV inh)
O=C(O)c1ccc(N2C(=O)c3[nH]nc(-c4ccccc4)c3C2c2cccc(F)c2)cc1 (stereo unspecified)	none (no result: HCV inh)
COc1ccc(/C=C/C(=O)NCCc2ccc(OC)c(OC)c2)cc1	FMDV inh inconclusive
COc1ccc(Oc2nc3c(c(=O)n(Cc4ccccc4Cl)c(=O)n3C)n2C)cc1	LASV entry inh inconclusive (no result: HCV inh)
COc1ccc(NC(=O)C2Cc3c(-c4cccc(C(C)=O)c4)ccnc3O2)cc1OC (stereo unspecified)	FMDV inh 8.91µM, HCMV inh -91.5 (no result: Marburg entry inh, LASV entry inh, HCV inh)
O=C(CCCc1nc(-c2ccc(Cl)cc2)no1)NC1CCCC1	Marburg entry inh inconclusive, FMDV inh inconclusive, LASV entry inh inconclusive, HCMV inh -83.7, HCV inh inconclusive
CCS(=O)(=O)c1ccc2oc(SCC(=O)NCCC3=CCCCC3)nc2c1	Marburg entry inh inconclusive, FMDV inh inconclusive, HCMV inh -102.8
Cc1ccc(S(=O)(=O)C(CNC(=O)COc2ccc(Cl)cc2)c2ccco2)cc1 (stereo unspecified)	none (no result: Marburg entry inh, HCV inh)
CC(=O)N1CCc2cc(S(=O)(=O)NC(C(=O)Nc3nc(C)cs3)C(C)C)ccc21 (stereo unspecified)	HCMV inh -61
CCC(CO)Oc1cc(NCc2cc(C)cc(C)c2)c2ncn(C(C)C)c2c1 (stereo unspecified)	HCV inh 1.6µM (no result: Marburg entry inh, LASV entry inh)
CN1CCN(c2ccc(NC(=O)c3sc4ccccc4c3Cl)cc2)CC1	Marburg entry inh inconclusive, LASV entry inh inconclusive, HCMV inh inconclusive, HCV inh inconclusive
O=S(=O)(Cc1ccc(Cl)cc1)Nc1ccc(Cl)cn1	Marburg entry inh inconclusive, HCMV inh -100.5
O=C(Nc1ccccc1N1CCOCC1)c1cccc2c(Br)cccc12	HCMV inh inconclusive, HCV inh 5.62µM (no result: Marburg entry inh, LASV entry inh)
Cc1c2cnn(-c3ccccc3)c(=O)c2c(C)n1CCCC(=O)Nc1cc(F)ccc1F	none (no result: HCV inh)
Oc1ccc(CN2CCN(Cc3ccccc3)CC2)c2cccnc12	LASV entry inh inconclusive, HCV inh 10µM
O=c1ccc2c(o1)/C(=C/C=C(Cl)Cl)CCC2	HCV inh 16µM
COc1ccc(CCN2CN(S(=O)(=O)c3ccccc3)c3nc4ccccc4nc32)cc1OC	HCMV inh -65.6, HCV inh inconclusive
Cc1ccc(-n2c(C)nn(Cc3ccc([N+](=O)[O-])cc3)c2=O)cc1	HCMV inh -82
CCC(C)NC(=O)c1cccc(NC(=O)c2nsc3ccccc23)c1 (stereo unspecified)	LASV entry inh inconclusive (no result: Marburg entry inh, HCV inh)
CN[C@H]1CCc2cc(OC)c(OC)c(OC)c2-c2ccc(N(C)CC(OC)OC)c(=O)cc21	HCMV inh -74 (no result: Marburg entry inh, LASV entry inh)
COc1cccc(CN(C)C(=O)c2ccc(NS(=O)(=O)c3ccc4[nH]c(=O)[nH]c4c3)cc2)c1OC	none (no result: HCV inh)
